Experiment [1] addresses Bile acid receptor (Homo sapiens) (UniProt Q96RI1). The experiment in a line: qHTS assay to identify small molecule antagonists of the farnesoid-X-receptor (FXR) signaling pathway (AID 743217; active = well fitted inhibition curve with a large enough effect in the signal ratio in the repeat runs, not every such curve was filed as active; the % refers to the signal ratio; note: % is set by controls: 0 for no effect and ±100 for the full control effect). The method in brief: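 Beta-lactamase reporter under UAS control in HEK 293T cells; compound exposure 16 h at 37 °C in the presence of chenodeoxycholic acid (50 uM final); signal from B/G FRET substrate after 2 h at room temperature.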
(In general: Quantitative high-throughput screening tests each substance at several concentrations.)

Experiment [2] in a line: qHTS assay to identify small molecule agonists of the farnesoid-X-receptor (FXR) signaling pathway - cell viability counter screen (AID 743218). Note: nearly all actives have a fitted effect of over 45% in size. Note: potency is the fitted concentration of half-maximal effect. Summed up: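 In GeneBLAzer FXR-UAS-bla HEK 293T cells, compounds act for 16 h at 37 C. Cell viability is then scored in the reporter wells by CellTiter-Glo, 30 min at RT, luminescence.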
For experiment [3], the target named is Bile acid receptor (Homo sapiens) (UniProt Q96RI1). The experiment in a line: qHTS assay to identify small molecule agonists of the farnesoid-X-receptor (FXR) signaling pathway (AID 743220; active = well fitted activation curve with a large enough effect in the signal ratio in the repeat runs, not every such curve was filed as active; the % refers to the signal ratio; note: % is set by controls: 0 for no effect and ±100 for the full control effect). The method in brief:
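Beta-lactamase reporter under UAS control in GeneBLAzer FXR HEK 293T cells (5000/well) measured with LiveBLAzer FRET substrate after 2 h at room temperature. Compound exposure lasted 16 h at 37C.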

Experiment [4] can be described thus: qHTS assay to identify small molecule antagonists of the vitamin D receptor (VDR) signaling pathway - cell viability counter screen (AID 743225). Note: nearly all actives have a fitted effect of over 50% in size. Note: potency is the fitted concentration of half-maximal effect. Summed up:
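VDR-UAS-bla HEK 293T cells were plated and incubated 4 h at 37C, then dosed with compound plus 3 nM (final) 1-alpha,25-dihydroxyvitamin D3 for 16 h. After the 2 h beta-lactamase read, viability in the same wells was read as CellTiter-Glo luminescence after 30 min at room temperature.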

Experiment [5] is described as follows: qHTS assay to identify small molecule agonists of the NFkB signaling pathway - cell viability counter screen (AID 1159515; calls by dose curve; note: series mostly up to about 61 µM; % is set by controls: 0 for no effect and ±100 for the full control effect; nearly all actives have a fitted effect of over 55% in size). The method in brief: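 Viability in NFkB-bla ME-180 cells was measured by CellTiter-Glo luminescence, 30 min room temperature, in wells already treated 5 hr with compounds and read for reporter FRET.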
A short description of experiment [6]: qHTS assay to identify small molecule agonists of the endoplasmic reticulum stress response signaling pathway - cell viability counter screen (AID 1159517; calls by dose curve;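 note: HeLa cells carrying an ER stress response element beta-lactamase reporter; series mostly up to about 61 µM; % is set by controls: 0 for no effect and ±100 for the full control effect; nearly all actives have a fitted effect of over 50% in size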). Summed up:
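Counter-screen wells were identical to the reporter wells. Cells were plated at 1,500 per well and dosed for 5 hr, then read for luminescence 30 min after CellTiter-Glo addition.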

A short description of experiment [7]: qHTS assay to identify small molecule antagonists of the retinoid-related orphan receptor gamma (ROR-gamma) signaling pathway - cell viability counter screen (AID 1159520). Note: % is set by controls: 0 for no effect and ±100 for the full control effect; nearly all actives have a fitted effect of over 50% in size. Summed up:
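Tet-on ROR gamma CHO cells were given compounds for 2 hr, then doxycycline hyclate at 1 uM final, and incubated 16 hr at 37 C. Viability was measured as ATP content by CellTiter-Glo luminescence.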

Experiment [8] deals with Nuclear receptor ROR-gamma (Homo sapiens) (UniProt P51449). The experiment in a line: qHTS assay to identify small molecule antagonists of the retinoid-related orphan receptor gamma (ROR-gamma) signaling pathway (AID 1159521;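 note: CHO cells with doxycycline inducible ROR-gamma driving an RORE luciferase reporter; top concentration of the series differs between compounds; % is set by controls: 0 for no effect and ±100 for the full control effect; nearly all actives have a fitted effect of over 50% in size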). Summed up: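 Tet-on ROR-gamma CHO cells with ROR response element-luciferase reporter; compounds added 2 hr before 1 uM doxycycline induction, then 16 hr at 37 C. Antagonism scored as decreased ONE-Glo luminescence.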

Experiment [9] in a line: qHTS assay to identify small molecule agonists of the AP-1 signaling pathway - cell viability counter screen (AID 1159525; calls by dose curve; note: nearly all actives have a fitted effect of over 55% in size). The method in brief:
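AP-1-bla ME-180 cells in Opti-MEM with 0.5% dialyzed FBS, compound exposure 5 h at 37 C in 15-point titration. Viability read in the same wells as ATP content by CellTiter-Glo luminescence, normalised to tetra-n-octylammonium bromide and DMSO controls.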

Experiment [10] in a line: qHTS assay to identify small molecule agonists of the AP-1 signaling pathway (AID 1159526; calls by dose curve; note: % is set by controls: 0 for no effect and ±100 for the full control effect).
Experiment [11] can be described thus: qHTS assay to identify small molecule agonists of the peroxisome proliferator-activated receptor delta (PPARd) signaling pathway - cell viability counter screen (AID 743211). Note: nearly all actives have a fitted effect of over 55% in size. Note: potency is the fitted concentration of half-maximal effect. The method in brief:
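PPARd-bla HEK293H cells (3000/well) were pre-incubated 5 h at 37 C, then exposed to compound for 17 h at 37 C. After 2 h with LiveBLAzer substrate, CellTiter-Glo was added to the same wells; luminescence read after 30 min at room temperature.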

Experiment [12] deals with Peroxisome proliferator-activated receptor delta (Homo sapiens) (UniProt Q03181). The experiment in a line: qHTS assay to identify small molecule agonists of the peroxisome proliferator-activated receptor delta (PPARd) signaling pathway (AID 743212; calls by dose curve; note: % is set by controls: 0 for no effect and ±100 for the full control effect). Summed up: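 Quantitative high-throughput agonist screen in a HEK293H beta-lactamase reporter line under UAS control. Compounds in DMSO, at 37 C. Fluorescence read after 2 h with FRET substrate at room temperature.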
Chain of Peroxisome proliferator-activated receptor delta (Homo sapiens) (Q03181 whole entry, looked up): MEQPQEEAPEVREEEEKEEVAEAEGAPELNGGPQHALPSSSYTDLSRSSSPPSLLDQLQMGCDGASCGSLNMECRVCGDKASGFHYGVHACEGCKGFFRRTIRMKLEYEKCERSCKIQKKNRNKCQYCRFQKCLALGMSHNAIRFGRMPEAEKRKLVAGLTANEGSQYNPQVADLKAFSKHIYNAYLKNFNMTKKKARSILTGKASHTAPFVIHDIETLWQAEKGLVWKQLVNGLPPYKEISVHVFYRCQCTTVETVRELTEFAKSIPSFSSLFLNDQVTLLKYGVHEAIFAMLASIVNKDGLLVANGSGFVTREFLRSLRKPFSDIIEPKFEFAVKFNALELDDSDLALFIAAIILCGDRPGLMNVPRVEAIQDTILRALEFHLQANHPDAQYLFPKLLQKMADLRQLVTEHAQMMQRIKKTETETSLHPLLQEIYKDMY

Experiment [13] can be described thus: qHTS assay to identify small molecule antagonists of the peroxisome proliferator-activated receptor delta (PPARd) signaling pathway - cell viability counter screen (AID 743213). Note: nearly all actives have a fitted effect of over 50% in size. Note: potency is the fitted concentration of half-maximal effect. Summed up:
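Same-well viability: cells pre-incubated 5 h, dosed with compound plus 300 nM L165041, kept 17 h at 37 C, FRET substrate 2 h RT, then CellTiter-Glo 30 min RT and luminescence.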

Experiment [14] concerns the target Peroxisome proliferator-activated receptor delta (Homo sapiens) (UniProt Q03181). The experiment in a line: qHTS assay to identify small molecule antagonists of the peroxisome proliferator-activated receptor delta (PPARd) signaling pathway (AID 743215; active = well fitted inhibition curve with a large enough effect in the signal ratio in the repeat runs, not every such curve was filed as active; the % refers to the signal ratio). The method in brief:
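Antagonist-mode beta-lactamase reporter screen: HEK293H cells with UAS-bla under PPARd control, stimulated by 300 nM L165041 (final) alongside test compound for 17 h at 37 C, then FRET fluorescence after 2 h substrate incubation.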

Experiment [15] can be described thus: qHTS assay to identify small molecule antagonists of the farnesoid-X-receptor (FXR) signaling pathway - cell viability counter screen (AID 743221; active = well fitted cell-killing curve with a large enough effect in the repeat runs, not every such curve was filed as active). Summed up: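 GeneBLAzer FXR-UAS-bla HEK 293T cells, compound plus chenodeoxycholic acid (50 uM final), 16 h at 37 C. CellTiter-Glo added to the same wells after the beta-lactamase read; luminescence read after 30 min at room temperature as viability.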

Experiment [16] in a line: qHTS assay to identify small molecule agonists of the vitamin D receptor (VDR) signaling pathway - cell viability counter screen (AID 743224). Note: nearly all actives have a fitted effect of over 50% in size. Note: potency is the fitted concentration of half-maximal effect. Summed up: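 VDR-bla cell line, quantitative HTS format; 16 h compound incubation (37C, 5% CO2); ATP-based CellTiter-Glo luminescence measured in the reporter assay wells.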
In experiment [17] the target is Retinoic acid receptor RXR-alpha (Homo sapiens) (UniProt P19793). The experiment in a line: qHTS assay to identify small molecule agonists of the RXR signaling pathway (AID 1159527; calls by dose curve; note: % is set by controls: 0 for no effect and ±100 for the full control effect; nearly all actives have a fitted effect of over 35% in size). Summed up:
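GeneBLAzer RXR-alpha-UAS-bla HEK 293T cells in 2% charcoal-stripped FBS medium were exposed to compounds for 16 hr at 37 C in agonist mode. Beta-lactamase reporter read as 460/530 nm FRET ratio after 2 hr substrate loading.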

In experiment [18] the target is Vitamin D3 receptor (Homo sapiens) (UniProt P11473). Description: qHTS assay to identify small molecule agonists of the vitamin D receptor (VDR) signaling pathway (AID 743222; calls by dose curve; note: % is set by controls: 0 for no effect and ±100 for the full control effect). The method in brief:
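Agonist activity measured in VDR-bla reporter cells. Exposure 16 h, 37C, 5% CO2; detection by B/G FRET substrate, 2 h RT.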

Experiment [19] has the same target. The experiment in a line: qHTS assay to identify small molecule antagonists of the vitamin D receptor (VDR) signaling pathway (AID 743223; active = well fitted inhibition curve with a large enough effect in the signal ratio in the repeat runs, not every such curve was filed as active; the % refers to the signal ratio; note: % is set by controls: 0 for no effect and ±100 for the full control effect). Summed up: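 VDR-bla cells were treated with compound plus 3 nM final 1alpha,25-dihydroxyvitamin D3 for 16 h at 37C. Beta-lactamase reporter read by B/G FRET substrate fluorescence after 2 h at room temperature. qHTS format.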

The structures appear in SMILES notation. Inconclusive results are not listed. Values without a mark were called inactive. The source made the active and inactive calls. Unless noted, calls come from the whole dose curve; as a rule, active = well fitted curve in the direction sought with a large enough effect in the repeat runs; inconclusive = weak or mixed curves; inactive = no such curve, though single readings can be large; an effect the other way counts as inactive or inconclusive.

Chain of Bile acid receptor (Homo sapiens) (Q96RI1 whole entry, looked up): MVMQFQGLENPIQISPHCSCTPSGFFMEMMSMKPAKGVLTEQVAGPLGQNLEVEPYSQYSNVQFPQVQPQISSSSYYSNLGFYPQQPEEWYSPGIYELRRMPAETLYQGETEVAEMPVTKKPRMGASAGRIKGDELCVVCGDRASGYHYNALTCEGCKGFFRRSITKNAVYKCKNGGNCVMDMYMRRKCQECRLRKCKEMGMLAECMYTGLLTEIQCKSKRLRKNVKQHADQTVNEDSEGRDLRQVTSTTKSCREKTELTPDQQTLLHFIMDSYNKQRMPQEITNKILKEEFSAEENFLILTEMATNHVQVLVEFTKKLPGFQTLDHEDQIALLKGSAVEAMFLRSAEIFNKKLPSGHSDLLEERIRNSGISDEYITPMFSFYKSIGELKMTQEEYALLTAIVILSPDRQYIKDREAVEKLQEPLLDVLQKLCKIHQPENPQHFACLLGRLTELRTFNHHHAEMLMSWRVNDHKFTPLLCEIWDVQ
Chain of Retinoic acid receptor RXR-alpha (Homo sapiens) (P19793 whole entry, looked up): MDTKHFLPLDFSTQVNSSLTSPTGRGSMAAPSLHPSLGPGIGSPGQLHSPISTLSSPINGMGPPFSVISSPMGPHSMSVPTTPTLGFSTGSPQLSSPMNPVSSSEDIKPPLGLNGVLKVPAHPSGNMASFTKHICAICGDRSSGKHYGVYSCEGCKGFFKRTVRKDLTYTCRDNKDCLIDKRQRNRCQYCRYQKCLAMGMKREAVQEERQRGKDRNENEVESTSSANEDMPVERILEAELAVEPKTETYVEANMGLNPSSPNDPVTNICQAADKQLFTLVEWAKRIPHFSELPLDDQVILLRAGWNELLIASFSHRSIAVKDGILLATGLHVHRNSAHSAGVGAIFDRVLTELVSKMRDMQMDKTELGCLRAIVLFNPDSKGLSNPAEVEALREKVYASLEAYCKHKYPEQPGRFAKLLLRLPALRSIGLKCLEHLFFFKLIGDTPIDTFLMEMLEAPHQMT
Chain of Vitamin D3 receptor (Homo sapiens) (P11473 whole entry, looked up): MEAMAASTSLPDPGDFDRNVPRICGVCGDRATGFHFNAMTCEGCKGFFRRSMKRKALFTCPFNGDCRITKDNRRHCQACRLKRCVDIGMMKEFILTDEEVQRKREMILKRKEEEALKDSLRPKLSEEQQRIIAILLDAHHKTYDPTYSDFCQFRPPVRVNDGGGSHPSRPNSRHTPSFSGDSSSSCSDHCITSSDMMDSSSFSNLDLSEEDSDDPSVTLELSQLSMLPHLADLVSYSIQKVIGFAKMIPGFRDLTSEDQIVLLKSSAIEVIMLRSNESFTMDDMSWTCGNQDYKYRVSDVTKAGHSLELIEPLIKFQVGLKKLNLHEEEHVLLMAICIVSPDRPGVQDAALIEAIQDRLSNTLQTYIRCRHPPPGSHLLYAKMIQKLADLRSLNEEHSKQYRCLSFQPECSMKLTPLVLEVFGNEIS

Turning to `CN1CCN(C2=Nc3cc(Cl)ccc3Nc3ccccc32)CC1`, the call in experiment [1], in experiment [3] and in experiment [6] was inactive. In addition, the Potency entry in [2], in [4], in experiment [5], in [7], in experiment [8] and in [9] was “inactive” throughout. Besides, the Potency entry in experiment [10] is “inactive”.
Consider `O=c1[nH]cnc2ccccc12`, for which the Potency result in experiment [11], in experiment [13], in [2], in [15], in [16] and in [4] was “inactive” in each case. In addition, the Potency entry in experiment [5], in experiment [7], in experiment [8], in [9], in experiment [10] and in [17] was “inactive” throughout. The molecule was classed as inactive in experiment [12], in experiment [14], in experiment [1], in [3] and in experiment [6].
Regarding `C=C(C)C(=O)OCCN(C)C`, the Potency result in [11], in experiment [13], in experiment [2], in experiment [15], in experiment [16] and in [4] was “inactive” throughout. For the same molecule, the Potency result in experiment [5], in experiment [7], in experiment [8], in experiment [9] and in experiment [10] was “inactive” throughout. Besides, the call in experiment [12], in [18] and in experiment [6] was inactive.
Regarding `Cc1ncsc1CCO`, the Potency entry in experiment [11], in experiment [13], in experiment [2], in [15], in experiment [16] and in [4] was “inactive” throughout. Further, the Potency entry in experiment [5], in experiment [7], in experiment [8], in experiment [9] and in experiment [10] was “inactive” each time. For the same molecule, the result in [12], in [14], in experiment [1], in experiment [3], in [18] and in experiment [6] was inactive.
Regarding `CC(Cc1cccc(C(F)(F)F)c1)NCCOC(=O)c1ccccc1` (stereo not given), the Potency in [11] was 21.1 µM (active); in experiment [13], 18.8 µM (active); in experiment [2], 21.1 µM (active); in experiment [16], 23.7 µM (active); in experiment [4], 16.9 µM (active). The outcome in [12] and in experiment [6] was inactive. Further, the Potency entry in experiment [5], in experiment [7], in experiment [8] and in [9] was “inactive” in each case.
Regarding `Oc1ccc(Cc2ccccc2)cc1`, the outcome in [12], in experiment [14], in experiment [18] and in [6] was inactive. Also, the Potency result in [13], in experiment [2], in [15], in [16], in experiment [5] and in [7] was “inactive” throughout. The Potency entry in [8], in [9] and in [17] was “inactive” throughout.
On to `CCN(CCO)CCCC(C)Nc1ccnc2cc(Cl)ccc12` (stereo not given), for which the activity change, negative = cytotoxicity is 9.74% [at 5.95 µM] in experiment [11], 10.2% [at 5.95 µM] in experiment [15] and 1.38% [at 5.95 µM] in [16]. Besides, the viability change, negative = cytotoxic in [2] was -0.758% [at 5.95 µM]; in experiment [4] it was -0.399% [at 6.95 µM]; in [9], 2.23% [at 6.97 µM]. The activation in [18] is 9.25% [at 6.01 µM]; in experiment [17] it was 7.66% [at 6.98 µM]. In experiment [5], the activity, negative = cytotoxic was 7.84% [at 6.95 µM]. In addition, in experiment [7], the activity, negative = cytotoxicity is 0.752% [at 8.39 µM]. In experiment [8], the activity change, negative = inhibition is 13.3% [at 8.39 µM].
For `C=CC[N+]1([C@H]2C[C@H]3[C@@H]4CC[C@H]5C[C@H](OC(C)=O)[C@@H](N6CCCCC6)C[C@]5(C)[C@H]4CC[C@]3(C)[C@H]2OC(=O)CC)CCCCC1`, the Potency result in experiment [11], in experiment [13], in experiment [2], in experiment [15], in [19] and in experiment [16] was “inactive” throughout. Moreover, the Potency result in [4], in experiment [5], in experiment [7], in experiment [8], in [9] and in [10] was “inactive” each time. Moreover, the Potency result in [17] is “inactive”. The molecule was classed as inactive in experiment [12], in [14], in [18] and in experiment [6].

For the origin of these results see PubChem BioAssay (Tox21).
